The source of these data is PMC12136788.

The labels stand for the following.
B1: chr15:34983303:34983404:-|CDS|ENSG00000198146|msi1|FALSE|unique (ssRNA)
RNA: GGGAGUUCUACAGUCCGACGAUCGCUGAAAACAAUUUAAAAAUGCUAAAGAUUCAACAGUGUGUGGUAGCCAACAAACUACCUAGAAACAGGCCAUAUGUUUGCAAUAUUUGUUUUAAGCACUUUGAAACACCAUCAAAAUUACAACAGAGGAUUGAGCAUCA
B2: ENSG00000160710:stop:overlap|stop_codon|ENSG00000160710|stop_codon|NA|stop_codon (ssRNA)
RNA: GGGAGUUCUACAGUCCGACGAUCGCUAUGGGAACUGGAUUAGCAAACCCCAGGAGGAAAAGAACUUUUAUCUCUGCCCAGUAUAGUAUGCUCCAGUGACAGAUGGAUUAGGGUGUGUCAUACUAGGGUGUGAGAGAGGUAGGUCAACAGAGGAUUGAGCAUCA
B3: chr5:128187618:128187661:+|3pUTR|ENSG00000064651|msi1_unk|FALSE|overlapping (ssRNA)
RNA: GGGAGUUCUACAGUCCGACGAUCUCCUUUAUAAGUCAUUAAAAUAAUGUUUCAUCAAAUGGUUAAAUGGACCACUGGUUUCUUAGAGAAAUGUUUUUAGGCUUAAUUCAUUCAAUUGUCAAGUACACUUAGUCUUAAUACACUCAACAGAGGAUUGAGCAUCA
B4: chr12:89590234:89590335:-|3pUTR|ENSG00000070961|msi1|FALSE|bound_elsewhere (ssRNA)
RNA: GGGAGUUCUACAGUCCGACGAUCUUUGCCUACAAUUUACCUUGUUAAAUAUUGUAGAUAAAUUGCUAAUACUAAUAGCCAAAUAGAUAACACUAAUGCUUUGUUUAAAAAAACGAAAAAAACAAAACAAAACAAAAAAACAUGCAACAGAGGAUUGAGCAUCA
B5: chr10:52765379:52768136:-|three_prime_utr|ENSG00000165471|control|control|control (ssRNA)
RNA: GGGAGUUCUACAGUCCGACGAUCUUGUUCCUUUUGUGGGCAAUCACUAAAAAUGAUCACUAACAGCACCAACAAAGCAAUAAUAGUAGUAGUAGUAGUUAGCAGCAGCAGUAGUAGUCAUGCUAAUUAUAUAAUAUUUUUAAUCAACAGAGGAUUGAGCAUCA
B6: ENSG00000198589:be:win_9201|3pUTR|ENSG00000198589|bound_else_gene|NA|bound_elsewhere_windowed (ssRNA)
RNA: GGGAGUUCUACAGUCCGACGAUCACCAUUUUUUCCUGAUCUGUCAUCUUCAUAGCACAACAAAACGAAAUGAUGGAAAUGCUCUUGAGCUCACAACAUUUGUUUUUCUUUUAAAGUAAAUGCAAGUACCAAAGCUCACUACUGCAACAGAGGAUUGAGCAUCA
B7: chr6:149410404:149410522:+|3pUTR|ENSG00000055208|unk|FALSE|bound_elsewhere (ssRNA)
RNA: GGGAGUUCUACAGUCCGACGAUCUUAUAUUUCUAUAUGUAUAGUGUAAUAGCCUUUUGUUAACUAAUUUUCUUUUUUCCUUUUAGUAAUUAAGCACGAUCAUGUCCCUUUUUAAGCCUUACCUGAGAGGAACAAUGCCUUAAACAACAGAGGAUUGAGCAUCA
B8: chr2:15946816:15946917:+|3pUTR|ENSG00000134323|unk|FALSE|unique (ssRNA)
RNA: GGGAGUUCUACAGUCCGACGAUCUAUAUGCCUUUUUCCUAGCCUGUUUCUUCCUGUUAAUGUAUUUGUUCAUGUUUGGUGCAUAGAACUGGGUAAAUGCAAAGUUCUGUGUUUAAUUUCUUCAAAAUGUAUAUAUUUAGUGCUCAACAGAGGAUUGAGCAUCA
B9: ENSG00000198589:be:win_9151|3pUTR|ENSG00000198589|bound_else_gene|NA|bound_elsewhere_windowed (ssRNA)
RNA: GGGAGUUCUACAGUCCGACGAUCAUUGUGUGGUUAGCACAAGGAAUCUAAUUUAUAGCAAGUGUGAAAUAGUUACCAUUUUUUCCUGAUCUGUCAUCUUCAUAGCACAACAAAACGAAAUGAUGGAAAUGCUCUUGAGCUCACCAACAGAGGAUUGAGCAUCA
B10: ENSG00000198589:be:win_9101|3pUTR|ENSG00000198589|bound_else_gene|NA|bound_elsewhere_windowed (ssRNA)
RNA: GGGAGUUCUACAGUCCGACGAUCUUCAAGCAUGUUUUAGACCUAGAAAAGUAUGGUUUGGGGGAGGCUAUUUUAUUGUGUGGUUAGCACAAGGAAUCUAAUUUAUAGCAAGUGUGAAAUAGUUACCAUUUUUUCCUGAUCUGUCAACAGAGGAUUGAGCAUCA
B11: chr3:112140897:112141281:-|three_prime_utr|ENSG00000172139|control|control|control (ssRNA)
RNA: GGGAGUUCUACAGUCCGACGAUCACUUUUUGCAAAAUUUCCUUGAUUUAAAAUAUUUGUUAUUUUAAAUAUACAAAACAUUUUAGAAAAUCUUAGAGUAAAUUUUAGUCUUAAAGCCAGAAAAUAAGUUUAUAGCCAUCUAGACAACAGAGGAUUGAGCAUCA
B12: chr6:149410404:149410522:+|3pUTR|ENSG00000055208|unk|total|mutant (ssRNA)
RNA: B7 RNA with U41C, A42C, U49C, A50C, U83C, A84C
B13: chr11:118750849:118750950:-|3pUTR|ENSG00000110367|msi1|total|mutant (ssRNA)
RNA: GGGAGUUCUACAGUCCGACGAUCAUUCCCGAAAGUACUUUGGCCUCGUGCUGCCGAGAGCAGAUUUCUAUGGUACCCUGUGUCCGUAAAGGGGCCCAGAAAUCUGGGAUGUACUGUUUGCUGCCACACUGUCUCAUCCCGUACCAACAGAGGAUUGAGCAUCA
B14: chr10:32033860:32033975:-|CDS|ENSG00000170759|unk|FALSE|unique (ssRNA)
RNA: GGGAGUUCUACAGUCCGACGAUCCACAGUGGAUAAAGAUAUUACUCUUACCAAUGAUAAACCAGCAACCGCAAUUGGAGUUAUAGGAAAUUUUACUGAUGCUGAAAGAAGAAAGUGUGAAGAAGAAAUUGCUAAAUUAUACAACAACAGAGGAUUGAGCAUCA

Where a chain is given by its changes, count along the chain named. Whole data set: some 5,800 sequences, median “enrichment r” near 0.54, cut for the highest 2% near 16. For the sample, the highest values were picked, then their nearest neighbours and some sequences at random.

Chain of MSI1 full-length (Q61474 whole entry): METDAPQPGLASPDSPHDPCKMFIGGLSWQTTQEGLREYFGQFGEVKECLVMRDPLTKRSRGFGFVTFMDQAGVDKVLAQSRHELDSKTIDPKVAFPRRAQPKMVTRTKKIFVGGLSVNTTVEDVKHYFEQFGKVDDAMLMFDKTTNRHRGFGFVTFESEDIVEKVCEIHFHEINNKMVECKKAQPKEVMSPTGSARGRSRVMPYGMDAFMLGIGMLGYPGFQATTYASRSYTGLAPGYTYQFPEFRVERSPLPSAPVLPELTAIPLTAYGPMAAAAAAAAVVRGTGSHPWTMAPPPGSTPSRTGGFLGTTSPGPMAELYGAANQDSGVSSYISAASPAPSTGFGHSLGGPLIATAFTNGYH

This experiment concerns the target MSI1 full-length (mouse, UniProt Q61474 1-362). The experiment can be described thus: nsRBNS (natural sequence RNA bind-n-seq); RBNS binding buffer (assumed for nsRBNS): 25 mM Tris pH 7.5, 150 mM KCl, 3 mM MgCl2, 0.01% Triton X-100, 500 ug/ml BSA, 20 U/ml SUPERase-In, 4 C; UNK is unkempt and MSI1 is Musashi-1; names of the RNAs are library labels; protein concentration not given here; high values mean tight binding.
Molecule B1 gave a binding signal of 0.421 enrichment R. Under B2 stands 1.25 enrichment R; under B3, 15.5 enrichment R. Consider B4, for which the binding signal stood at 1.67 enrichment R. Regarding B5, the binding signal is 83.7 enrichment R. Turning to B6, the binding signal was found to be 0.392 enrichment R. The molecule B7 had a binding signal of 30.1 enrichment R. For B8 the value was 6.12 enrichment R; for B9, 33.5 enrichment R. For B10 the value was 7.83 enrichment R; for B11, 14.9 enrichment R.

For B12, the binding signal is 11.2 enrichment R.

The molecule B13 gave a binding signal of 0.539 enrichment R. For B14, the binding signal was 1.59 enrichment R.
